Peg3 prom inh = Peg3 promoter-driven luciferase inhibitors, primary screen, cell-based, HeLa, luciferase luminescence | AID 588405, 2011 | actives 1.7% (n = 360,000) | inhibition, % at 20 µM | HeLa PEG-Prom luciferase reporter, overnight;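 active = inhibition of at least 50% at 20 µM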
KKLEB cytotox = cytotoxicity in KKLEB CF airway cells, primary screen, cytotoxicity control for CF NF-kB inhibitor project, cell-based, uHTS, fluorescence assay plates; KKLEB CF airway cells viability, ATPlite luminescence, overnight; hits give low values; cells stimulated with P. aeruginosa culture filtrate; activity change (cytotoxicity), % at 5 µM; actives 0.36% (n = 360,000); AID 602141, 2011;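 active = corrected activity change at or below -50% at 5 µM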
HIF-2a inh = HIF-2a reporter inhibitors, primary screen, luminescence, 786-0 RCC cells; 786-0 RCC cells HIF-2a reporter, luciferase luminescence, overnight; inhibition, % at 18.8 µM; actives 0.72% (n = 360,000); AID 624352, 2012;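 active = inhibition of the luminescence signal of 40% or more relative to plate controls, in a single-dose primary screen at 18.75 µM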
Shn3 inh set2 = reduction of Shn3 3'UTR firefly luciferase signal, primary screen, Schnurri-3 inhibitor project, cell-based, Clone20 osteoblasts, set 2; Clone20 osteoblast Shn3 3'UTR firefly luciferase, 24 h; inhibition, % at 12.5 µM; actives 0.52% (n = 360,000); AID 588674, 2011;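 active = mean inhibition of at least 75% with every replicate also reaching 75%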;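 note: 0% = median of neutral control wells and 100% = pilot-screen positive control compound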
CF NFkB block = inhibitors of PAF-induced NF-kB signaling, primary screen, cell-based, GFP fluorescence, uHTS. KKLEB NF-kB-GFP reporter, GFP fluorescence overnight. inhibition, % at 5 µM. actives 0.86% (n = 360,000);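 active = at least 50% inhibition at 5 µM, scaled per plate between neutral and stimulator controls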;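 note: PAF is a Pseudomonas aeruginosa culture filtrate used as stimulus; plate controls were PAF-stimulated DMSO wells for no effect and unstimulated DMSO wells for full effect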
Active calls of the source: *; . = no result given. Hits are enriched below; roughly 2.6% of the tested compounds scored in any of these assays.

SMILES	Peg3 prom inh	KKLEB cytotox	HIF-2a inh	Shn3 inh set2	CF NFkB block
N#C/C(=C/c1ccc(-c2ccc([N+](=O)[O-])cc2)o1)C(=O)Nc1nc(-c2cccs2)cs1	55*	-10	3	10	-10
COc1ccc(NC(=O)c2cc(-c3ccncc3)nc3ccc(Br)cc23)cc1OC	94*	-11	12	46	-12
CC(=NNC(=S)N1CCC1)c1ccccn1	50	-14	2	92*	36
Cc1nn(Cc2noc(C(=O)NC3CCC(C)CC3)n2)c(C)c1Br (stereo not drawn)	4	4	7	90*	-1
O=C(c1cc2nc(-c3ccccc3)cc(-c3ccccc3)n2n1)N1CCN(C(=O)c2ccco2)CC1	50*	-1	24	30	8
CC(=O)c1ccc(N2CCN(S(=O)(=O)c3ccc4c(c3)CC(C)N4C(=O)C3CC3)CC2)cc1 (stereo not drawn)	-13	-23	8	88*	17
CC1(C)O[C@@H]2C[C@H]3[C@@H]4CCC5=CC(=O)CC[C@]5(C)[C@@]4(F)[C@@H](O)C[C@]3(C)[C@]2(C(=O)CCl)O1	3	-10	24	32	77*
CC1Sc2ccc(S(=O)(=O)N3CCC(C(=O)Nc4cccc(Cl)c4)CC3)cc2NC1=O (stereo not drawn)	10	14	-12	90*	7
FC(F)(F)c1nc(-c2cccs2)ncc1-c1nnnn1-c1ccc(Cl)cc1	69*	2	6	86*	4
CC(C)(C)OC(=O)C[C@@H]1C/C=C\C[C@H](CC(=O)N(CCO)Cc2ccccc2)C(=O)NC[C@@H](c2ccccc2)OC1=O	-43	1	-27	5	4
COc1ccc(C(C#N)=C2C=CC(=NO)C(C)=C2Cl)cc1	12	-3	-27	16	5
CC(=O)NCc1ccc(C(=O)CCl)cc1	53*	14	15	3	2
Cn1c(CNc2cccc(Cl)c2)nnc1SCC(=O)OC1CCCCC1	14	-8	18	9	4
Cn1ncc(Br)c1NC(=O)CSc1ccc(Cl)cc1	19	5	17	17	2
CCCN(CC(=O)Nc1ccccc1OC)C(=O)c1ccncc1	3	3	19	-3	9
O=C1/C(=C/c2cccc(Br)c2)SC(=S)N1CCC(=O)N(CCO)c1ccccc1	56*	12	32	-16	25
CCOC(=O)c1c(CSc2nc(C)cc(C)c2C#N)n(C)c2cc(Br)c(OC(C)=O)cc12	28	-55*	13	77	40
COc1ccccc1/C=C/C(=O)NCC(=O)N/N=C/c1ccc(C(=O)O)cc1	13	3	3	-11	3
O=[N+]([O-])c1cc(Cl)c2cccnc2c1O	34	11	9	-10	3
COc1ccc(/C=C2\SC(=S)N(CCC(=O)NC3=NCCS3)C2=O)cc1OC	-4	-1	54*	24	-2
Cc1ccc2[nH]c3c(c2c1)CCCC3NCCO (stereo not drawn)	52*	3	13	-3	-5
COc1ccc(Oc2ccc(/C=N/NC(=O)c3cccnc3)cc2[N+](=O)[O-])cc1	-15	-2	0	5	-14
CCOC(=O)/C(=C/c1ccc(OC(=O)c2ccncc2)cc1)C(C)=O	6	-4	10	16	8
O=C(c1ccoc1)N1CCN(c2cc(-c3cccc(F)c3)nc3cc(-c4cccc(Cl)c4)nn23)CC1	21	-15	9	91*	1
c1ccc(-c2cc3nc(NCC4CC4)nc(NCC4CCCCC4)c3s2)cc1	93*	-84*	16	88*	82*
SMILES	Peg3 prom inh	KKLEB cytotox	HIF-2a inh	Shn3 inh set2	CF NFkB block
Cn1nc(-c2ccc(OCC(=O)NCC3CCCO3)cc2)c2ccccc2c1=O (stereo not drawn)	1	13	15	41	-7
Cc1ccc(C(=O)Nc2cccc(C(F)(F)F)c2)cc1Nc1ncnc2nc[nH]c12	38	8	26	51	69*
CC1=NN(c2nc(-c3ccc(C)cc3)cs2)C(=O)C1N=Nc1ccc2ccccc2c1 (stereo not drawn)	-14	-3	-25	-1	-2
C[C@]12C(=O)N(c3ccc(C(F)(F)F)cc3)C(=O)N1[C@H]1c3ccccc3OC[C@@H]1[C@H]2c1ccccc1	6	-22	8	-22	60*
COc1ccc(/C=C2/C(=O)ON=C2c2ccccc2)cc1OC	31	-8	41*	12	7
Cc1ccnc(N2C(=O)c3ccccc3C2=O)c1	23	0	5	-2	9
Cc1ccc(NC(=O)c2nc[nH]c2C(=O)N(C)CCO)cc1	-1	-7	-13	-15	15
O=[N+]([O-])c1cc(-c2nnc(Nc3ccc(O)cc3)c3ccccc23)ccc1N1CCOCC1	52*	8	3	49	13
COc1ccccc1NC(=O)CSc1nc2[nH]ncc2c(=O)[nH]1	-5	21	12	-2	-14
Cc1c(C(=O)Nc2ccc(S(=O)(=O)N(C)C3CCN(C)CC3)cc2)oc2ccccc12	89*	1	-24	-10	5
NC(CCc1ccccc1)c1csc(NC(=O)NCCc2ccccc2)n1 (stereo not drawn)	93*	-5	-18	10	-24
O=c1[nH]c2c(=O)[nH]cnc2nc1-c1ccccc1	-2	-25	20	9	7
O=[N+]([O-])c1ccc(O)c(Nc2ncnc3ccc(Br)cc23)c1	20	-38	-4	18	58*
COc1ccc(-c2[nH]ncc2/C=C(/C#N)C(=O)NC2CCCCCC2)cc1	50*	-15	19	23	29
CC(=O)Oc1ccc(C(=O)O)cc1OC(C)=O	-10	-7	15	-4	21
Cc1cc(C)cc(NC(N)=S)c1	6	3	18	-11	-2
CCOC(=O)[C@]12CCC=C1N(Cc1ccc(Cl)cc1Cl)C(=O)[C@H](CC(=O)N1CCSCC1)C2	.	.	-2	.	.
C=CCc1cccc2cc(C(=O)N(CC)CC)c(=O)oc12	9	-4	11	9	-3
Cc1ccc(NC(=O)COC(=O)CCc2c[nH]c3ccccc23)c(C)c1	5	5	3	9	3
O=C(C1CCCN(c2ncnc3c2nc2n3CCCCC2)C1)N1CCN(c2ccc(F)cc2)CC1 (stereo not drawn)	45	-15	6	24	22
CCC(C)c1ccc(N(CC(=O)NC(C)(C)C)C(=O)CNC(=O)c2cccs2)cc1 (stereo not drawn)	19	-7	13	18	-4
